Inconclusive results are not listed. Calls of active or inactive are those of the source. Unless noted, calls follow the shape of the dose curve; as a rule, active = well fitted curve in the direction sought with a large enough effect in the repeat runs; inconclusive = weak or mixed curves; inactive = no such curve, though single readings can be large; an effect the other way counts as inactive or inconclusive.
Legend:
[1] = biological target: Aryl hydrocarbon receptor (Homo sapiens) (UniProt P35869); experiment: qHTS assay to identify small molecule that activate the aryl hydrocarbon receptor (AhR) signaling pathway (AID 743085);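 also: HG2L7.5c1 human HepG2 liver cells with stably integrated DRE-driven firefly reporter; series mostly up to about 70 µM; nearly all actives have a fitted effect of over 15% in size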
Method in brief: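 HepG2 cells (HG2L7.5c1) stably carrying a firefly luciferase reporter driven by 20 dioxin responsive elements were exposed to compound for 24 h at 37C after a 5 h settling period; luminescence rise (ONE-Glo) indicated activation.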

[2] = qHTS assay to identify small molecule that activate the aryl hydrocarbon receptor (AhR) signaling pathway - cell viability counter screen (AID 743086);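 also: HepG2 liver cells carrying the AhR DRE luciferase reporter; series mostly up to about 70 µM; nearly all actives have a fitted effect of over 45% in size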
Method in brief: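 Cytotoxicity counter screen: CellTiter-Fluor signal (30 min, 37 C) in 4000 HepG2 cells/well carrying the DRE-luciferase reporter, following 24 h compound exposure at 37 C.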

[3] = biological target: Peroxisome proliferator-activated receptor gamma (Homo sapiens) (UniProt P37231); experiment: qHTS assay to identify small molecule agonists of the peroxisome proliferator-activated receptor gamma (PPARg) signaling pathway (AID 743094; active = well fitted activation curve with a large enough effect in the signal ratio in the repeat runs, not every such curve was filed as active; the % refers to the signal ratio)
Method in brief: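 Cell-based bla reporter, HEK293H background, PPARg-driven UAS. Pre-incubation 5 h, 37C, 5% CO2. Compound 17 h, 37C. Substrate 1 h RT; fluorescence.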

[4] = biological target: Peroxisome proliferator-activated receptor gamma (Homo sapiens) (UniProt P37231); experiment: qHTS assay to identify small molecule antagonists of the peroxisome proliferator-activated receptor gamma (PPARg) signaling pathway (AID 743191; calls by dose curve; also: series mostly up to about 63 µM; nearly all actives have a fitted effect of over 30% in size)
Method in brief: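 Beta-lactamase reporter under UAS control in HEK293H PPARg-bla cells; compound treatment 17 h at 37C. Read-out: fluorescence intensity after 1 h room-temperature incubation with LiveBLAzer B/G FRET substrate.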

[5] = qHTS assay to identify small molecule antagonists of the peroxisome proliferator-activated receptor gamma (PPARg) signaling pathway - cell viability counter screen (AID 743194); also: nearly all actives have a fitted effect of over 55% in size
Method in brief: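 Viability was measured as CellTiter-Glo luminescence in GeneBLAzer PPARg UAS-bla HEK293H cells. These cells had been exposed 17 h at 37 C to compounds together with rosiglitazone at 50 nM final, with the beta-lactamase readout taken in the same wells.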

[6] = qHTS assay for small molecule agonists of the antioxidant response element (ARE) signaling pathway (AID 743202; active = well fitted activation curve with a large enough effect in the signal ratio in the repeat runs, not every such curve was filed as active; the % refers to the signal ratio)
Method in brief: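 After 16 hours of compound treatment at 37 C, HepG2 cells with a stably integrated ARE-driven beta-lactamase reporter were loaded 2 hours at room temperature with LiveBLAzer B/G FRET substrate and fluorescence intensity measured.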

[7] = qHTS assay for small molecule agonists of the antioxidant response element (ARE) signaling pathway - cell viability counter screen (AID 743203; calls by dose curve; also: nearly all actives have a fitted effect of over 55% in size)
Method in brief: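 Measured in the same wells as the beta-lactamase ARE reporter, this read-out is CellTiter-Glo luminescence from HepG2 ARE-bla cells given compounds for 16 hrs.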

[8] = qHTS assay for small molecule activators of the heat shock response signaling pathway - cell viability counter screen (AID 743209); also: nearly all actives have a fitted effect of over 50% in size
Method in brief: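 Same-well multiplex: after 2.5 h room-temperature incubation with LiveBLAzer B/G substrate and fluorescence reading, CellTiter-Glo reagent was added to HSE-bla HeLa cells that had received compound for 5 h at 37 C; luminescence read after 30 min.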

[9] = qHTS assay for small molecule activators of the heat shock response signaling pathway (AID 743210; active = well fitted activation curve with a large enough effect in the signal ratio in the repeat runs, with a control signal flat, not every such curve was filed as active; the % refers to the signal ratio; also: series mostly up to about 63 µM)
Method in brief: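 Compound exposure lasted 5 h at 37 C in HeLa cells carrying a heat-shock-element-driven beta-lactamase reporter. Read-out: fluorescence intensity after 2.5 h room-temperature loading with LiveBLAzer B/G FRET substrate.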

[10] = qHTS assay to identify small molecule agonists of the peroxisome proliferator-activated receptor delta (PPARd) signaling pathway - cell viability counter screen (AID 743211); also: nearly all actives have a fitted effect of over 55% in size
Method in brief: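 PPARd-bla HEK293H cells (UAS-beta-lactamase reporter) were treated with compounds for 17 h at 37 C. Viability was then read in the same wells by CellTiter-Glo luminescence after 30 min at room temperature.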

[11] = biological target: Peroxisome proliferator-activated receptor delta (Homo sapiens) (UniProt Q03181); experiment: qHTS assay to identify small molecule agonists of the peroxisome proliferator-activated receptor delta (PPARd) signaling pathway (AID 743212; calls by dose curve)
Method in brief: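 Beta-lactamase reporter readout: a ratiometric FRET signal from the LiveBLAzer substrate after 2 h at room temperature. Compound exposure at 37 °C in PPARδ-bla HEK293H cells driven by an upstream activator sequence.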

[12] = biological target: Peroxisome proliferator-activated receptor delta (Homo sapiens) (UniProt Q03181); experiment: qHTS assay to identify small molecule antagonists of the peroxisome proliferator-activated receptor delta (PPARd) signaling pathway (AID 743215; active = well fitted inhibition curve with a large enough effect in the signal ratio in the repeat runs, not every such curve was filed as active; the % refers to the signal ratio;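 also: cells stimulated with agonist L165041 at 300 nM final during compound exposure; series mostly up to about 62 µM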)
Method in brief: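 Fluorescence from cleaved LiveBLAzer B/G FRET substrate (2 h, room temperature) reports PPARd-driven beta-lactamase in HEK293H UAS-bla cells. Cells had been treated 17 h at 37 C with compound plus 300 nM final L165041.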

[13] = qHTS assay to identify small molecule agonists of the farnesoid-X-receptor (FXR) signaling pathway - cell viability counter screen (AID 743218); also: nearly all actives have a fitted effect of over 45% in size
Method in brief: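 Readout: CellTiter-Glo luminescence, 30 min RT, multiplexed after the FXR-bla FRET reading. HEK 293T FXR-UAS-bla cells received compound 5 h post-plating and were incubated 16 h at 37 C.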

[14] = qHTS assay to identify small molecule antagonists of the farnesoid-X-receptor (FXR) signaling pathway - cell viability counter screen (AID 743221; active = well fitted cell-killing curve with a large enough effect in the repeat runs, not every such curve was filed as active; also: nearly all actives have a fitted effect of over 50% in size)
Method in brief: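 FXR-UAS-bla HEK 293T cells were treated with test compounds plus chenodeoxycholic acid (50 uM final) for 16 h at 37 C. Cell viability in the same wells was then read as CellTiter-Glo luminescence after 30 min at room temperature.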

[15] = biological target: Vitamin D3 receptor (Homo sapiens) (UniProt P11473); experiment: qHTS assay to identify small molecule agonists of the vitamin D receptor (VDR) signaling pathway (AID 743222; calls by dose curve)
Method in brief: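 Following 4 h attachment at 37C, VDR-bla cells (2,000 per well) received DMSO-dissolved compounds or controls. After 16 h incubation, LiveBLAzer B/G FRET substrate was added and fluorescence read 2 h later at room temperature.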

[16] = biological target: Vitamin D3 receptor (Homo sapiens) (UniProt P11473); experiment: qHTS assay to identify small molecule antagonists of the vitamin D receptor (VDR) signaling pathway (AID 743223; active = well fitted inhibition curve with a large enough effect in the signal ratio in the repeat runs, not every such curve was filed as active; the % refers to the signal ratio)
Method in brief: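 VDR-bla cells were plated, incubated 4 h at 37C, then given compound and 1alpha,25-dihydroxyvitamin D3 (3 nM final). After 16 h at 37C, LiveBLAzer B/G FRET substrate was added for 2 h at room temperature and fluorescence read.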

[17] = qHTS assay to identify small molecule agonists of the vitamin D receptor (VDR) signaling pathway - cell viability counter screen (AID 743224); also: series mostly up to about 63 µM; nearly all actives have a fitted effect of over 50% in size
Method in brief: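 In parallel with the bla FRET readout, cytotoxicity toward VDR-bla cells after 16 h compound exposure was assessed by CellTiter-Glo, with luminescence recorded after a 30 min room-temperature incubation.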

[18] = qHTS assay to identify small molecule antagonists of the peroxisome proliferator-activated receptor delta (PPARd) signaling pathway - cell viability counter screen (AID 743213); also: nearly all actives have a fitted effect of over 50% in size
Method in brief: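 HEK293H cells with the PPARd UAS-bla reporter, co-treated 17 h at 37 C with compounds and L165041 (300 nM final), were lysed with CellTiter-Glo. Luminescence indicated viable cell content.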

[19] = biological target: Bile acid receptor (Homo sapiens) (UniProt Q96RI1); experiment: qHTS assay to identify small molecule antagonists of the farnesoid-X-receptor (FXR) signaling pathway (AID 743217; active = well fitted inhibition curve with a large enough effect in the signal ratio in the repeat runs, not every such curve was filed as active; the % refers to the signal ratio)
Method in brief: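 FRET fluorescence after 2 h room-temperature LiveBLAzer loading gives the readout. Prior step: FXR-bla HEK 293T cells, seeded and incubated 5 h, received test compounds plus 50 uM final CDCA for 16 h at 37 °C.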

[20] = biological target: Bile acid receptor (Homo sapiens) (UniProt Q96RI1); experiment: qHTS assay to identify small molecule agonists of the farnesoid-X-receptor (FXR) signaling pathway (AID 743220; active = well fitted activation curve with a large enough effect in the signal ratio in the repeat runs, not every such curve was filed as active; the % refers to the signal ratio)
Method in brief: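 FXR-UAS-bla HEK 293T cells carrying a UAS-driven beta-lactamase reporter were plated for 5 h at 37C/5% CO2, then exposed to DMSO-dissolved Tox21 10K compounds for 16 h at 37C. A LiveBLAzer B/G FRET substrate was loaded for 2 h at room temperature before fluorescence reading.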
% is scaled to controls: 0 for no effect and ±100 for the full control effect.

Bile acid receptor (Homo sapiens), sequence (Q96RI1 whole entry, looked up): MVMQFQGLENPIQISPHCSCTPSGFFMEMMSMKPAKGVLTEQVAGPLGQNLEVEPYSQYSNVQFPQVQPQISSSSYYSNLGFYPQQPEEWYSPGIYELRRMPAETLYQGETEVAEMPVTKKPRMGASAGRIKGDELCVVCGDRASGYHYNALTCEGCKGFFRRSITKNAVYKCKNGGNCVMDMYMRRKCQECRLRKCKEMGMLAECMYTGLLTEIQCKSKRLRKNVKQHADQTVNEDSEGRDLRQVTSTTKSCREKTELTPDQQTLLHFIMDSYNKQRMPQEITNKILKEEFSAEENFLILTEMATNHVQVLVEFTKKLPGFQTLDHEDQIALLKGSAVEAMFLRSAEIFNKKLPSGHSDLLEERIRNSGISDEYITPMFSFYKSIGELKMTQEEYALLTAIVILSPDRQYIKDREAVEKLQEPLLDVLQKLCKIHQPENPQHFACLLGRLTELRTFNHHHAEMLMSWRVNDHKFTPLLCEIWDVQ
Aryl hydrocarbon receptor (Homo sapiens), sequence (P35869 whole entry, looked up): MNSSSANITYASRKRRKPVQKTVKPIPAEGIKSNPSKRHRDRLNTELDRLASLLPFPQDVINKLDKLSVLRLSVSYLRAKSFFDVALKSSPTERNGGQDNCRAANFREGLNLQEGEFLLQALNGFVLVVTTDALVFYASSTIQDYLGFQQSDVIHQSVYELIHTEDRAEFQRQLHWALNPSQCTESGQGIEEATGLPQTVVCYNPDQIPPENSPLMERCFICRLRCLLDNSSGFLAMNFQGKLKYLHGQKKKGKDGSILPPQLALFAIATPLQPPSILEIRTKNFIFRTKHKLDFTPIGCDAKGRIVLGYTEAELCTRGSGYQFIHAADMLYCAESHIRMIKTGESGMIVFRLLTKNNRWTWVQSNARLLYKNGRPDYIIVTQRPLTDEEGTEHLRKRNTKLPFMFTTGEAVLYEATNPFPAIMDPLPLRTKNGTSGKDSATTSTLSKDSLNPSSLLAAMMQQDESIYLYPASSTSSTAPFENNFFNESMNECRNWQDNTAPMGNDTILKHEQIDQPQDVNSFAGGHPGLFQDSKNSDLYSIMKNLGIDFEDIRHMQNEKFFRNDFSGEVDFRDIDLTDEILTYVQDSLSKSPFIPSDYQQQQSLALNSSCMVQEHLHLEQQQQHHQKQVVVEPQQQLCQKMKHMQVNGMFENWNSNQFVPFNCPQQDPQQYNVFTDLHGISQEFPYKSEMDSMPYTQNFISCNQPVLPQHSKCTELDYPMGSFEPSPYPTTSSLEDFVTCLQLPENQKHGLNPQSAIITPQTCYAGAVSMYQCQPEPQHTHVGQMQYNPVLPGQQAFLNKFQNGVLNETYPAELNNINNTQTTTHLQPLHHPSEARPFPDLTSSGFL
Peroxisome proliferator-activated receptor gamma (Homo sapiens), sequence (P37231 whole entry, looked up): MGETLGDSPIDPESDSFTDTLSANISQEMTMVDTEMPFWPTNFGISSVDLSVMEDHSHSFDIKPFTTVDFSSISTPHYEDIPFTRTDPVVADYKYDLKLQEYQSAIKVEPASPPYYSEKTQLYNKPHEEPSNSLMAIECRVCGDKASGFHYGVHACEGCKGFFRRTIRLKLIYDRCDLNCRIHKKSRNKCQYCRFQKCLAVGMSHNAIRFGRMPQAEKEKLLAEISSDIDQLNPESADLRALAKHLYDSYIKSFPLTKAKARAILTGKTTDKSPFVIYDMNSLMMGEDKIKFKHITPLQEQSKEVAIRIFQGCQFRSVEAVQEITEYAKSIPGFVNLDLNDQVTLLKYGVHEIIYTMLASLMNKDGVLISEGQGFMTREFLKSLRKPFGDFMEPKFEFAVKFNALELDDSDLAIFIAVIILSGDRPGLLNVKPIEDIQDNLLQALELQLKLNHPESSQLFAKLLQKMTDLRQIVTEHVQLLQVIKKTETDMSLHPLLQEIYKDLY
Vitamin D3 receptor (Homo sapiens), sequence (P11473 whole entry, looked up): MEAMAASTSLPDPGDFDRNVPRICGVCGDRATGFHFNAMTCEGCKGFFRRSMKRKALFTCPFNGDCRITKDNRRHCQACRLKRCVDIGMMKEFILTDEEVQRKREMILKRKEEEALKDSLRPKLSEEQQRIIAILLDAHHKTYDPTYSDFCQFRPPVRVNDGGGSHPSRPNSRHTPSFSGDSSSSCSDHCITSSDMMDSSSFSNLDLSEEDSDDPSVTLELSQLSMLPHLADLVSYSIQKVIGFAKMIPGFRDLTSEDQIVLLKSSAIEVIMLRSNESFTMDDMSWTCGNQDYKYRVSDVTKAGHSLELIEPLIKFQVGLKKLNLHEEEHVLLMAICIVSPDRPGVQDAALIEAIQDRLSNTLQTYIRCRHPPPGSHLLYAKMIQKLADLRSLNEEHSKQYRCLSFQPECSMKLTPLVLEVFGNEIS
Peroxisome proliferator-activated receptor delta (Homo sapiens), sequence (Q03181 whole entry, looked up): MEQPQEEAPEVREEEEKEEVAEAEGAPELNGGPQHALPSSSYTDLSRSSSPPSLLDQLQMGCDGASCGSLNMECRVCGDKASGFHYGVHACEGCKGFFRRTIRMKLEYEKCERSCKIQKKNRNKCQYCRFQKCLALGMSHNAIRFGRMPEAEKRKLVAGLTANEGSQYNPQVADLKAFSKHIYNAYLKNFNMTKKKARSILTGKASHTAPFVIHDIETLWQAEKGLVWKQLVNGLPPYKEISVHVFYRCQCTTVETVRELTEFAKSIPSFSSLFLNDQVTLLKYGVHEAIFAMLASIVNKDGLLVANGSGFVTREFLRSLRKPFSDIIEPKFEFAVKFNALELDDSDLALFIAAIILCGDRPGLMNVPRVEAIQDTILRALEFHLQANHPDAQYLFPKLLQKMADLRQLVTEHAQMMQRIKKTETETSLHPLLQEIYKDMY

C[C@H]1C[C@H]2[C@@H]3CCC4=CC(=O)C=C[C@]4(C)[C@@]3(Cl)[C@@H](O)C[C@]2(C)[C@@]1(O)C(=O)CO
inactive: Potency [1] | Potency [2] | Potency [3] | Potency [4] | Potency [5] | Potency [6] | Potency [7] | Potency [8] | Potency [9] | Potency [10] | Potency [11] | Potency [12] | Potency [13] | Potency [14] | Potency [15] | outcome [16] | Potency [17]

CCn1cc(C(=O)O)c(=O)c2cnc(N3CCNCC3)nc21
inactive: Potency [1] | Potency [2] | Potency [3] | Potency [4] | Potency [5] | Potency [6] | Potency [7] | Potency [8] | Potency [10] | Potency [18] | Potency [19] | Potency [13] | Potency [20] | Potency [14] | Potency [17]

O=C(O)CC(=O)C(=O)O
inactive: Potency [1] | Potency [2] | Potency [3] | Potency [4] | Potency [5] | Potency [6] | Potency [7] | Potency [8] | Potency [9] | Potency [10] | Potency [18] | Potency [19] | Potency [13] | Potency [14] | Potency [15] | outcome [16]

CC(CC=O)c1ccccc1 (stereo not given)
inactive: Potency [1] | Potency [2] | Potency [3] | Potency [4] | Potency [5] | Potency [6] | Potency [7] | Potency [9] | Potency [10] | Potency [11] | Potency [18] | Potency [12] | Potency [14] | Potency [15] | outcome [16] | Potency [17]

NC(N)=NCCC[C@H](N)C(=O)O
inactive: Potency [1] | Potency [2] | Potency [3] | ratio activity, negative = inhibition [4] 0.163% [at 5.95 µM] | activity change, negative = cytotoxicity [5] 5.54% [at 5.95 µM] | activation [6] 0.601% [at 8.36 µM] | viability change, negative = cytotoxic [7] 9.06% [at 8.36 µM] | activation [9] 0.502% [at 5.95 µM] | activity change, negative = cytotoxicity [10] 1.87% [at 5.95 µM] | activation [11] 0.522% [at 5.95 µM] | viability change, negative = cytotoxic [18] 2.08% [at 6.26 µM] | ratio activity, negative = inhibition [12] -1.1% [at 6.26 µM] | viability change, negative = cytotoxic [13] -2.05% [at 5.95 µM] | activity change, negative = cytotoxicity [14] -8.21% [at 5.95 µM] | activation [15] 9.36% [at 6.01 µM] | activity change, negative = inhibition [16] 2.1% [at 6.95 µM] | activity change, negative = cytotoxicity [17] -0.114% [at 5.95 µM]

Cc1cc(C(=O)O)ccc1[N+](=O)[O-]
inactive: Potency [1] | Potency [2] | Potency [3] | Potency [4] | Potency [5] | Potency [6] | Potency [7] | Potency [8] | Potency [9] | Potency [10] | Potency [11] | Potency [12] | Potency [13] | Potency [15] | Potency [17]

CCCCC(CC)COC(=O)CCCCCCCCC(=O)OCC(CC)CCCC (stereo not given)
inactive: Potency [1] | Potency [2] | Potency [3] | Potency [4] | Potency [5] | Potency [6] | Potency [7] | Potency [8] | Potency [9] | Potency [10] | Potency [11] | Potency [12] | Potency [19] | Potency [13] | Potency [14] | Potency [15] | outcome [16] | Potency [17]

CCCCCCCCCCCc1ccccc1
inactive: Potency [1] | Potency [2] | Potency [3] | Potency [4] | Potency [5] | Potency [6] | Potency [7] | Potency [9] | Potency [11] | Potency [18] | Potency [12] | Potency [19] | Potency [13] | Potency [20] | Potency [14] | Potency [15] | outcome [16] | Potency [17]

C=C(C)C(=O)OCC
inactive: Potency [1] | Potency [2] | Potency [3] | Potency [4] | Potency [5] | Potency [6] | Potency [7] | Potency [8] | Potency [10] | Potency [11] | Potency [12] | Potency [19] | Potency [13] | Potency [20] | Potency [14] | Potency [15] | outcome [16] | Potency [17]

CCN(CC)CCOC(=O)C(Cc1cccc2ccccc12)CC1CCCO1 (stereo not given)
inactive: Potency [1] | Potency [2] | Potency [3] | Potency [4] | Potency [5] | Potency [6] | Potency [7] | Potency [8] | Potency [9] | Potency [10] | Potency [13] | Potency [14] | Potency [15] | outcome [16] | Potency [17]

O=C(OCCc1ccccc1)c1ccccc1
inactive: Potency [1] | Potency [2] | Potency [3] | Potency [4] | Potency [5] | Potency [6] | Potency [7] | Potency [8] | Potency [9] | Potency [10] | Potency [11] | Potency [18] | Potency [12] | Potency [13] | Potency [14] | Potency [15] | outcome [16] | Potency [17]

CNC(=O)CN(CCN(CCN(CC(=O)[O-])CC(=O)NC)CC(=O)[O-])CC(=O)[O-].O.[Gd+3]
inactive: Potency [1] | Potency [2] | Potency [3] | Potency [4] | Potency [5] | Potency [6] | Potency [7] | Potency [8] | Potency [11] | Potency [12] | Potency [13] | Potency [14] | Potency [15] | outcome [16] | Potency [17]

CC(=O)c1cccc([N+](=O)[O-])c1
inactive: Potency [1] | Potency [2] | Potency [3] | Potency [4] | Potency [5] | Potency [6] | Potency [7] | Potency [8] | Potency [9] | Potency [10] | Potency [11] | Potency [18] | Potency [12] | Potency [19] | Potency [13] | Potency [20] | Potency [14] | Potency [15] | outcome [16] | Potency [17]

CC(C)(C)Cl
inactive: Potency [1] | Potency [2] | Potency [3] | Potency [4] | Potency [5] | Potency [6] | Potency [7] | Potency [8] | Potency [9] | Potency [10] | Potency [19] | Potency [13] | Potency [20] | Potency [14] | Potency [15] | outcome [16] | Potency [17]
